In the library only some 2.6% were active in any assay of this set; here they are far more common.
Exocytosis inh: blocks lytic granule exocytosis. 0.66% of 360,000 active. TALL-104 LAMP-1 surface exposure, flow cytometry; cells stimulated with thapsigargin and PMA. inhibition, % at 10 µM;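 active = inhibition above about 55%, limit read from the data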
TLR9-MyD88 block: inhibitors of human TLR9-MyD88 binding | Q9NR96+Q99836 | CHO BLA complementation TLR9-MyD88, CCF4 FRET ratio | inhibition, % at 4.98 µM | 0.21% of 340,000 active;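 active = inhibition above the mean over all tested compounds plus 3 SD, cut at about 21% in these data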;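 note: 0% = DMSO only wells and 100% = clavulanate BLA inhibitor control wells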
PRMT1 FP inh: PRMT1 (human) inhibition, primary screen | Q99873 | recombinant PRMT1, activity-based probe fluorescence polarization | inhibition, % at 2.79 µM | 1.3% of 370,000 active | AID 652257;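 active = inhibition above about 21% made by adding two undisclosed values, limit read from the data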
TLR4-MyD88 BLA: TLR4-MyD88 interaction inhibition in cells | O00206+Q99836 | HeLa CL3-4 TLR4/MyD88 BLA complementation, FRET ratio | inhibition, % at 8.4 µM | 0.18% of 200,000 active; in the data active = inhibition above about 25%;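 note: 0% = vehicle and 100% = reference inhibitor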
NOD2 RIPK2 PPI: NOD2-RIPK2 protein interaction inhibition; CHO BLA complementation NOD2-RIPK2, CCF4 ratio; 0.38% of 360,000 active; O43353; AID 624267; inhibition, % at 4.98 µM; in the data active = inhibition above about 21%;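 note: 0% = vehicle only and 100% = reference blocker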
ABHD5-PLIN5 inh: blocks binding of human ABHD5 to perilipin-5; 0.78% of 360,000 active; Split G. princeps luciferase complementation, luminescence, 4 h; inhibition, % at 4 µM;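 active = inhibition above the mean inhibition across every tested compound plus 3 SD, cut at about 22% in these data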;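 note: 0% = DMSO only wells and the 100% control is not disclosed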
* marks the source's active call; other numbers are inactive results; . = no result shown.

SMILES | Exocytosis inh | TLR9-MyD88 block | PRMT1 FP inh | TLR4-MyD88 BLA | NOD2 RIPK2 PPI | ABHD5-PLIN5 inh
O=C(NCCc1ccccc1)c1ccc2nc(-c3ccco3)c(-c3ccco3)nc2c1 | -1 | -2 | . | 9 | 1 | 29*
CC(=O)c1ccc(NC(=O)c2ccc(C)c(S(=O)(=O)N3CCOCC3)c2)cc1 | 24 | 10 | 5 | . | 0 | 13
COc1ccc(-c2cn(-c3ccccc3)c(=S)[nH]2)cc1OC | -1 | 7 | 23* | . | -7 | -2
COC(=O)C1=C(C)N(Cc2ccccc2C(F)(F)F)C(=NCc2cc(OC)c(OC)c(OC)c2)NC1c1ccccc1 (configuration not stated) | . | . | -6 | . | . | .
O=C(NCc1ccccn1)c1ccc2c(c1)N(Cc1ccccc1)CCS2 | 2 | -2 | 6 | . | 10 | -3
COc1nc(OC)nc(Oc2ccc(Cl)cc2[N+](=O)[O-])n1 | 3 | 3 | -3 | -8 | 12 | -5
COC(=O)[C@]12C[C@H](CC(=O)N3CCCC3)C(=O)N(Cc3ccco3)C1=C[C@H](COCc1ccccc1)O[C@@H]2C | . | . | -2 | . | . | .
C#CCOCCOCCOCCNc1nc(N2CCN(C(=O)CCCCCCCCCCNC(=O)Cn3cc(C[C@@H](C)O)nn3)CC2)nc(N2CCN(C(=O)CCCCCCCCCCNC(=O)[C@H](CO)n3cc(CCCSC)nn3)CC2)n1 | -10 | 0 | 1 | . | -8 | 18
C=CCN=C1NC(CCc2ccccc2)C(C(=O)OC)=C(C)N1Cc1cccc(C(F)(F)F)c1 (configuration not stated) | . | . | 0 | . | . | .
Cc1ccc2nc(N(CCCN(C)C)C(=O)c3ccc4c(c3)CCCC4)sc2c1 | 10 | -2 | -5 | -7 | 14 | 22*
COC(=O)C1=C(C)N(Cc2ccc(Br)cc2)C(=S)NC1c1ccc(OC)cc1 (configuration not stated) | . | . | -2 | . | . | .
COc1ccc(/C=C2\SC(=O)NC2=S)cc1OC | -1 | 5 | 47* | 0 | -8 | -8
CCCN(CCC)C(=O)c1ccc2c(=O)n(Cc3ccco3)c(=S)[nH]c2c1 | -1 | 0 | 4 | 1 | 7 | 4
Cc1nc2ccc(S(=O)(=O)N3CCCCC3)cc2s1 | -1 | 6 | 0 | . | 1 | 0
Brc1ccc(-c2ccc(/C=N/Nc3nc(N4CCOCC4)nc(N4CCOCC4)n3)o2)cc1 | 8 | -1 | 0 | -21 | 1 | -4
CC(=O)Nc1ncc2c(n1)CC(c1ccco1)CC2=O (configuration not stated) | -1 | 0 | 0 | 2 | -10 | -3
COc1ccc(/C=C2\SC(=S)N(CC(=O)OCC(=O)Nc3ccc(C)cc3Cl)C2=O)cc1 | 0 | 5 | 21* | 0 | 7 | 7
COC(=O)[C@]12C[C@H](CC(=O)N3CCC(c4ccccc4)CC3)C(=O)N(CCC3=CCCCC3)C1=C[C@H](COCc1ccccc1)O[C@@H]2C | . | . | -2 | . | . | .
CC1(N2CCCCC2)C(=O)c2ccccc2C1=O | -2 | -7 | -4 | 2 | -3 | 4
CC(=O)Nc1ccc(S(=O)(=O)N2CCC(NC(=O)C(Cc3cccn3C)NC(C)=O)CC2)cc1 (configuration not stated) | 6 | 6 | 0 | -16 | -1 | 23*
CCC(c1nnc(SCC(=O)NCCc2ccc(Cl)cc2Cl)o1)N(C)C (configuration not stated) | -1 | 3 | 21* | -1 | 4 | -8
C/C(=N\NC(N)=S)C1=CCC2C3CC[C@H]4CC(O)CC[C@]4(C)C3CC[C@]12C (some centres not stated) | 56* | -3 | 5 | . | -6 | -14
O=[N+]([O-])c1ccc(N=Nc2c(Cl)cc(O)cc2Cl)cc1 | 79* | -10 | 1 | . | 8 | 3
COc1ccc(C(=O)/C=C/c2cn(CN3CCN(C)CC3)c3ccccc23)cc1 | 26 | 12 | . | 18 | 21* | -4
Nc1cccc([N+](=O)[O-])c1 | -2 | -10 | 2 | -15 | -12 | 7
Nc1ncnc2oc(-c3ccco3)c(-c3ccco3)c12 | -5 | -2 | 61* | -11 | -14 | 19
CCOC(=O)C1CCN(Cc2ccc(OCc3ccccc3)c(OC)c2)CC1 | 4 | 5 | . | . | 5 | -1
COc1ccc(C2c3ccc4ccccc4c3Oc3ncn(CCCO)c(=N)c32)cc1 (configuration not stated) | 65* | -6 | -1 | . | 1 | -6
O=C(O)CCc1ccc(-c2cccs2)o1 | 5 | 6 | . | -6 | -12 | 70*
COCCCNC(=O)c1ccc(Cn2c(=O)c3ccccc3n(Cc3ccc(C(C)C)cc3)c2=O)cc1 | . | . | 4 | . | . | .

Source: PubChem
